High-throughput results (PubChem)
ID4 SMM: binders of human ID4 protein, primary screen, biochemical, small molecule microarray, single point; DNA-binding protein inhibitor ID-4 (Homo sapiens), P47928; Flag-ID4 binding, fluorescence F/B; calls only; hit rate 1.2% among 31,000; call rule not given here;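 also: a binder raises fluorescence above local background on the spot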
Target sequence (P47928 whole entry, looked up): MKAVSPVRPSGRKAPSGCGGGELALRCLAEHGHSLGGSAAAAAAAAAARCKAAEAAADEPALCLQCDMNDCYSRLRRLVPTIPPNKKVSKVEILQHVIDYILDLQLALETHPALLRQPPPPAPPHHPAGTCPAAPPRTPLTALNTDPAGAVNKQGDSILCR
STK33 kin inh: STK33 kinase inhibitors, primary screen, biochemical, luminescence, ADP-Glo, MBP substrate. Serine/threonine-protein kinase 33 (Homo sapiens), Q9BYT3. hit rate 0.44% among 27,000. inhibition, % at 12.5 µM; in the data active = inhibition above about 20%
Hits are given with their value; i = inactive; nt = no result given; + = active, no number. Most compounds without a hit are left out; they make up all but 1.3% or so of the library.

SMILES	ID4 SMM	STK33 kin inh
C=CC1CN(C(C)=O)CCC1CCC(=O)c1ccnc2ccccc12 (stereo not drawn)	i	i
Cc1ccc(C2=NNC(=O)C(c3cn(CCC#N)c4ccccc34)C2)cc1 (stereo not drawn)	i	i
O=C(O)CCCCCCC(=O)Nc1ccc(C2OC(CSCCO)CC(c3ccccc3)O2)cc1 (stereo not drawn)	+	nt
COc1cccc(N2C(=O)CC(SCC(=O)Nc3ccc4ccccc4c3)C2=O)c1 (stereo not drawn)	nt	i
COc1ccc2[nH]cc(CCNC(N)=O)c2c1	i	i
COc1cc(-c2cc(=O)c3c(O)c(OC)c(OC)c(O)c3o2)ccc1O	nt	65
NS(=O)(=O)c1ccc(N(S(=O)(=O)c2ccccc2)S(=O)(=O)c2ccccc2)cc1	i	nt
CC(C)CC(=O)c1c(O)cc(O)cc1OC1OC(COC(=O)c2cc(O)c(O)c(O)c2)C(O)C(O)C1O (stereo not drawn)	nt	i
O=C1O[C@@H](c2ccccc2)[C@@H](c2ccccc2)N2[C@@H](c3ccc(OCCO)cc3)[C@]3(C(=O)Nc4ccc(C#CC5=CCCCC5)cc43)[C@@H](C(=O)N3CCCCCCC3)[C@H]12	i	21
C[C@@H]1CN([C@H](C)CO)C(=O)c2cc(/C=C/c3ccccc3)cnc2O[C@@H]1CN(C)C(=O)Nc1ccc(C(F)(F)F)cc1	i	nt
C[C@H](CO)N1C[C@H](C)[C@H](CN(C)C(=O)Nc2ccccc2)Oc2ncc(/C=C/c3ccccc3)cc2C1=O	+	i
CCc1cccc(OCC(=O)Nc2ccc(OC)cc2[N+](=O)[O-])c1	i	i
O=C(c1ccc([N+](=O)[O-])cc1)N(Cc1cc2ccccc2[nH]c1=O)c1ccccc1	+	i
COc1ccc(NC(=O)N(C)C[C@@H]2Oc3ncc(/C=C/c4ccccc4)cc3C(=O)N([C@H](C)CO)C[C@@H]2C)cc1	nt	i
COC(=O)CCCCCCC(=O)Nc1ccc(C2OC(CSc3ccccn3)CC(c3ccccc3)O2)cc1 (stereo not drawn)	i	i
OCC1OC(n2cnc3c(NC4CCCC4)ncnc32)C(O)C1O (stereo not drawn)	i	nt
C=C(C)[C@@]12O[C@@H]1[C@@]1(C)C(=CC2=O)CC[C@@H](O)[C@@H]1C	i	i
O=C(CSc1nnc(-c2cccnc2)n1-c1ccccc1)N1CCc2ccccc21	i	i
O=C(COc1ccccc1Cl)Nc1cccc(Oc2ccc3c(c2)C(=O)NC3=O)c1	i	i
O=C(Cn1nnc(-c2ccccc2)n1)Nc1ccccc1C(=O)O	i	i
Cc1ccc(N(Cc2cc3ccccc3[nH]c2=O)C(=O)c2cccnc2)cc1	i	i
O=C(CCSc1nnnn1-c1ccccc1)Nc1ccc(Cl)cc1	i	i
Cn1c2ccccc2c2c3c(c4c5ccccc5n(CCC#N)c4c21)CNC3=O	nt	109
NS(=O)(=O)c1ccc(N=Cc2c(O)[nH]c3ccccc23)cc1	nt	94
C=C(CO)C(=O)O[C@H]1C[C@H]2C(=C)C[C@H](OC(=O)C(=C)CO)[C@H]3C(=C)C(=O)O[C@@H]3[C@H]2C1=C	nt	i
SMILES	ID4 SMM	STK33 kin inh
C[C@@H]1CN([C@@H](C)CO)C(=O)c2cc(-c3ccc(F)cc3)cnc2O[C@@H]1CN(C)C(=O)Nc1ccccc1F	+	nt
CN(C)c1nc(OC(C(F)(F)F)C(F)(F)F)nc(N(c2ccccc2)c2ccccc2)n1	i	nt
COCCOC(=O)N1C(=O)[C@@]2(c3cc(C#Cc4ccc(OC)cc4)ccc31)[C@H](C(=O)N1CCc3cc(OC)c(OC)cc3C1)[C@H]1C(=O)O[C@H](c3ccccc3)[C@H](c3ccccc3)N1[C@@H]2c1ccccc1OCCO	+	i
Cc1ccc(N2CC(C(=O)Nc3ccc(S(=O)(=O)NCC4CCCO4)cc3)CC2=O)cc1 (stereo not drawn)	+	i
COc1ccc(C)cc1NC(=O)C(=S)NCc1ccco1	nt	i
COC(=O)c1ccc(NC(=O)C2CCCCC2C(=O)O)cc1 (stereo not drawn)	i	i
COc1cccc(NC(=O)c2c(NC(=O)c3cccnc3)sc3c2CCC3)c1	i	i
COC(=O)C1=CO[C@@H](O[C@@H]2O[C@H](CO)[C@@H](O)[C@H](O)[C@H]2O)[C@H]2[C@@H]1[C@H](OC(=O)/C=C\c1ccc(O)cc1)C[C@]2(C)OC(C)=O	nt	i
COc1ccc(NC(=O)CNC(=O)c2ccccc2F)cc1Cl	i	i
CC(C)=CCCC(C)(O)C1Cc2cc(C(=O)O)cc(CC=C(C)C)c2O1 (stereo not drawn)	nt	i
O=C(CSc1nnnn1-c1ccccc1Cl)Nc1ccc(Br)cc1	i	i
Cc1ccc(S(=O)(=O)N(C)CC(=O)Nc2ccc3ccccc3c2)cc1	i	i
O=C1O[C@@H](c2ccccc2)[C@@H](c2ccccc2)N2[C@@H](c3ccc(OCCO)cc3)[C@]3(C(=O)Nc4ccccc43)[C@@H](C(=O)N3CCCCCCC3)[C@H]12	+	i
COCCOC(=O)N1C(=O)[C@@]2(c3cc(C#Cc4ccc(OC)cc4)ccc31)[C@H](c1ccccc1OCCO)N1[C@H](c3ccccc3)[C@H](c3ccccc3)OC(=O)[C@H]1[C@@H]2C(=O)N1CCc2cc(OC)c(OC)cc2C1	nt	i
O=C(O)CCCc1c[nH]c2ccccc12	+	i
O=C(c1cccc(Cl)c1)N1CCOCC1	nt	i
COc1c(OC)c(O)c2c(=O)cc(-c3ccc(O)cc3)oc2c1OC	i	29
O=C(Cn1cnc2ccccc2c1=O)NCc1ccco1	i	i
COC(=O)COc1cccc(NC(=O)c2ccccc2I)c1	i	i
COc1cc2c3cc1Oc1c(OC)c(OC)cc4c1[C@@H](Cc1ccc(OC(=O)c5ccc([N+](=O)[O-])cc5)c(c1)Oc1ccc(cc1)C[C@@H]3N(C)CC2)N(C)CC4	+	i
COc1ccc(CN(C)C[C@@H]2Oc3ccc(NC(=O)Cc4cn(C)c5ccccc45)cc3C(=O)N([C@@H](C)CO)C[C@@H]2C)cc1	+	i
O=C1O[C@H](c2ccccc2)[C@H](c2ccccc2)N2[C@H]1[C@@H](C(=O)N1CCCCCCC1)[C@]1(C(=O)Nc3ccccc31)[C@H]2c1ccc(OCCO)cc1	i	i
COc1cccc(NC(=O)N(C)C[C@@H]2Oc3ncc(/C=C/c4ccccc4)cc3C(=O)N([C@H](C)CO)C[C@@H]2C)c1	+	nt
NC(=O)[C@@H]1[C@H]2C(=O)O[C@H](c3ccccc3)[C@H](c3ccccc3)N2[C@H](c2ccc(OCCO)cc2)[C@@]12C(=O)Nc1ccc(C#CC3=CCCCC3)cc12	nt	i
COc1ccc2cc1Oc1ccc(cc1)C[C@H]1c3cc(c(OC)cc3CCN1C)Oc1c(OC)c(OC)cc3c1[C@H](C2)N(C)CC3	nt	i
SMILES	ID4 SMM	STK33 kin inh
O=C(O)C(O)Cc1c[nH]c2ccccc12 (stereo not drawn)	i	nt
C[C@H](CO)N1C[C@H](C)[C@H](CN(C)C(=O)Nc2ccccc2F)Oc2ncc(-c3ccc(F)cc3)cc2C1=O	i	nt
CCOC(=O)c1c(NC(=O)CSc2nnc3ccc4ccccc4n23)sc(C)c1C	i	i
COC(=O)CC(O)(CCCC(C)(C)O)C(=O)O[C@@H]1C(OC)=C[C@]23CCCN2CCc2cc4c(cc2[C@@H]13)OCO4 (stereo partly drawn)	nt	i
COc1cccc(NC(=O)N(C)C[C@H]2Oc3ncc(C#Cc4ccncc4)cc3C(=O)N([C@H](C)CO)C[C@H]2C)c1	i	nt
C[C@@H]1Oc2c(c(O)c3c(c2C(CC(=O)O)c2ccccc2)OC(C)(C)C=C3)C(=O)[C@H]1C (stereo partly drawn)	nt	i
